For 14 molecules, growth results are on record in PubChem BioAssay (NCI).

SMILES strings stand for the structures. Compounds without any hit were thinned out: in the full panel of roughly 83,000, 20% have a hit.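 Percent growth is the endpoint: 0 to 100 indicates growth inhibition (40 means 60% inhibition), 0 means no net growth, and negative values indicate cell death.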 A number with no mark means an inactive call. The source made the active and inactive calls. The calls were made as follows: active = growth percent below 10; inactive = the rest.

Among the test systems are T-47D breast; BT-549 breast; MDA-MB-435 melanoma; SW-620 colon; MCF7 breast; HCT-116 colon; HCC-2998 colon; KM12 colon.
Holding throughout (assay): NCI-60 one-dose screen, 48 h (100 = growth as untreated, 0 = no growth, -100 = all killed)
What all share (settings): 10 µM unless noted

With `C=C1C(=O)O[C@H]2[C@H]1CC/C(COC(=O)CCCC(=O)OC/C1=C/CC[C@@]3(C)O[C@H]3[C@H]3OC(=O)C(=C)[C@@H]3CC1)=C\CC[C@@]1(C)O[C@@H]21`, the growth in the test on T-47D breast is 14.9%; with BT-549 breast, -4.94% (active); in the test with MDA-MB-435 melanoma it was 4.28% (active); in the test with SW-620 colon, -35.9% (active); with MCF7 breast, 8.68% (active); in the test with HCT-116 colon, -53% (active). In addition, the values for the growth in the test with HCC-2998 colon and in the test with KM12 colon were 64.9% and 26%, respectively.

In the case of `O=C(Nc1cccc([N+](=O)[O-])c1)Nc1cccc([N+](=O)[O-])c1`, the growth is 6.88% (active) in the test with T-47D breast; 50.5% in the test on BT-549 breast; 63.1% with MDA-MB-435 melanoma; 45.4% in the test with SW-620 colon; 20.7% with MCF7 breast; 37.3% with HCT-116 colon. The growth in the test with HCC-2998 colon is 45.2%; in the test on KM12 colon, 27.7%.

On to `O=C(/C=C/c1ccco1)c1cccc(Nc2nc(Nc3ccccc3)nc(Nc3ccccc3)n2)c1`, for which the growth in the test with T-47D breast is 48.6%; in the test with BT-549 breast, 116%; in the test with MDA-MB-435 melanoma it was 102%; with SW-620 colon it was 88%; with MCF7 breast, 28.3%; with HCT-116 colon it was 40.4%. Further, the growth in the test on HCC-2998 colon was 68.5%; in the test on KM12 colon, 83.7%.

In the case of `O=S(=O)(O)c1ccc(F)cc1`, the growth in the test on T-47D breast was 98.7%; in the test on BT-549 breast, 101%; in the test on MDA-MB-435 melanoma it was 108%; in the test with SW-620 colon, 103%; with MCF7 breast, 97.8%; in the test with HCT-116 colon it was 99%. Also, the growth in the test with HCC-2998 colon is 105%; in the test with KM12 colon it was 101%.

Consider `O=C1c2ccccc2OC=C(c2ccccc2)N1CCCCNc1ccc(F)cc1`, for which the growth in the test on T-47D breast is 36.3%; in the test with BT-549 breast, 59.1%; in the test on MDA-MB-435 melanoma it was 108%; in the test on SW-620 colon, 103%; with MCF7 breast, 85.6%; in the test with HCT-116 colon, 59.4%. The growth was 104% with HCC-2998 colon and 84.4% in the test with KM12 colon.

As to `CC(C)(CCN=C(N)Nc1ccccn1)c1ccc(C(F)(F)F)cc1`, the growth in the test with T-47D breast was -29.7% (active); in the test on BT-549 breast it was 32.2%; in the test on MDA-MB-435 melanoma it was 18.7%; in the test with SW-620 colon, -11.2% (active); in the test with MCF7 breast, -11.2% (active); in the test on HCT-116 colon, -45% (active). Besides, the growth was -25.1% (active) in the test on HCC-2998 colon and 13.5% with KM12 colon.

Regarding `CCN(CC)CCNc1ccc([N+](=O)[O-])c2sc3cc(Cl)ccc3c(=O)c12`, the growth in the test on T-47D breast was 103%; in the test on BT-549 breast, 89.9%; in the test on MDA-MB-435 melanoma it was 72.8%; in the test with SW-620 colon it was 40.2%; in the test on MCF7 breast, 24.6%; in the test with HCT-116 colon, 11.8%. The growth in the test with HCC-2998 colon was 47.3%; in the test with KM12 colon, 66.6%.

For `Cc1cc(C)c(O)c(C(=O)CC(Br)C(=O)O)c1` (configuration not stated), the growth with T-47D breast was 92.9%; in the test on BT-549 breast, 97.6%; with MDA-MB-435 melanoma it was 102%; with SW-620 colon, 116%; in the test on MCF7 breast it was 66.6%; with HCT-116 colon it was 99.3%. Moreover, the results for the growth in the test with HCC-2998 colon and in the test on KM12 colon were 93.3% and 97.9%, respectively.

Turning to `Fc1cccc(F)c1C#Cc1ccc2cccnc2c1`, the growth in the test with T-47D breast was 22.3%; with BT-549 breast, 95.6%; with MDA-MB-435 melanoma, 107%; in the test with SW-620 colon it was 90.5%; in the test with MCF7 breast, 14.8%; in the test on HCT-116 colon it was 74.6%. For the same molecule, the growth was 68.6% in the test with HCC-2998 colon and 79.1% in the test on KM12 colon.

Regarding `Fc1ccc(Nc2ncnc3ccc(-c4cn[nH]c4)cc23)cc1Cl`, the growth in the test with T-47D breast is -20.2% (active); in the test on BT-549 breast, 58%; in the test on MDA-MB-435 melanoma, 79.8%; with SW-620 colon it was 78.1%; in the test on MCF7 breast, 23.3%; in the test with HCT-116 colon it was 51.2%. Further, the growth was 85% with HCC-2998 colon and 67.1% with KM12 colon.

Take `COc1ccccc1N1CCN(CCCOc2ccc(OCCCN3CCN(c4ccccc4OC)CC3)c(C(=O)c3cc(OC)c(OC)c(OC)c3)c2)CC1`: the growth in the test with T-47D breast is 104%; in the test on BT-549 breast, 96.3%; in the test with MDA-MB-435 melanoma, 122%; in the test with SW-620 colon, 102%; in the test with MCF7 breast, 95.1%; with HCT-116 colon, 111%. The growth with HCC-2998 colon is 107%; with KM12 colon, 113%.

Consider `CC(=O)n1cc(/C=C2\N=C(c3ccc(Cl)cc3)N(c3ccc(S(=O)(=O)Nc4nccs4)cc3)C2=O)c2ccccc21`, for which the growth in the test on T-47D breast was 55.3%; in the test with BT-549 breast, 92.8%; with MDA-MB-435 melanoma it was 77%; with SW-620 colon it was 96.2%; in the test with MCF7 breast, 49.8%; with HCT-116 colon, 92.6%. Besides, the growth was 107% in the test with HCC-2998 colon and 69.9% in the test with KM12 colon.

Take `CC(CN(C)C)CN1c2ccccc2CCc2ccccc21` (configuration not stated): the growth with T-47D breast was 78.1%; with BT-549 breast it was 90.7%; with MDA-MB-435 melanoma, 72.4%; in the test on SW-620 colon, 93.3%; in the test on MCF7 breast it was 96.3%; in the test on HCT-116 colon it was 53.2%. Moreover, the figures for the growth in the test with HCC-2998 colon and with KM12 colon were 54.6% and 106%, respectively.

As for `O=C(N/N=C1\SCC(=O)N1c1ccccc1)c1cc(-c2cc3ccccc3o2)nn1-c1ccccc1`, the growth in the test on T-47D breast is 101%; with BT-549 breast, 101%; with MDA-MB-435 melanoma, 102%; in the test with SW-620 colon, 104%; in the test with MCF7 breast, 99.9%; with HCT-116 colon, 96.5%. The values for the growth with HCC-2998 colon and in the test with KM12 colon were 176% and 119%, respectively.
